A short description of the assay: cell-free HIV fusion peptide-binding blockers – biochemical, uHTS, fluorescence dequenching, primary screen (AID 1986). Particulars: 30 min, stronger effect = higher value.
[1] abbreviates: measured here: repeat confirmation average inhibition, at 18.6 µM.

About 890 (0.31%) of roughly 290,000 compounds were called active. Cut-off read from the data, not from the text of the source: active = inhibition mostly above about 52% (no sharp cut-off); inactive = mostly below about 76%. The list comes from a sample in which actives are over-represented; it also holds similar structures and randomly drawn compounds.

Broadly, the inhibition is the relative decrease from the control value, in per cent.

For the compound `CN(C)c1ccc(/C=N/N(CCO)C2=NS(=O)(=O)c3ccccc32)cc1`, the inhibition (at 20 µM) is 159% (inactive).

As for `COC(=O)Nc1nnc(-c2ccccc2Cl)s1`, for the setting “at 20 µM”, the inhibition was -1.6% (inactive).

Take `O=C(Nc1cccc2ncccc12)c1ccc(Cl)cc1`: the inhibition (at 20 µM) is -1% (inactive).

For `N#C/C(=C/c1ccc(N2CCCCC2)cc1)c1cccc(F)c1`, for the setting “at 20 µM”, the inhibition was 1.6% (inactive).

Consider `O=C(O)COc1ccc(/C=C2\SC(=Nc3ccccc3)N(c3ccccc3)C2=O)cc1`, for which the inhibition (at 20 µM) is 36.9% (inactive).

Take `Cc1ccc(CNCc2ccc3c(c2)OCO3)cc1`: for the setting “at 20 µM”, the inhibition is 2.9% (inactive).

With `COc1ccccc1N1C(=O)C2C(C(=O)c3ccccc3)=NN(c3ccc(Br)cc3)C2C1=O` (centres undefined), the inhibition was 54.9% (active) (at 20 µM) and 55% under setting [1].

In the case of `O=C1NC(=Nc2ccc(O)cc2)S/C1=C/c1ccco1`, for the setting “at 20 µM”, the inhibition was 17.3% (inactive).

`Cc1ccc(C(=O)/C=C/c2ccc(-c3ccccc3[N+](=O)[O-])o2)cc1`: the inhibition (at 20 µM) was 35.4% (inactive).

As for `N#C/C(=C/c1ccc(OCc2ccc(C(=O)O)cc2)c(Br)c1)c1cccc(F)c1`, the inhibition (at 20 µM) was 87.9% (active).

For the compound `Cc1cc2ccccn2c1C(=O)c1ccc(NN)c([N+](=O)[O-])c1`, the inhibition (at 20 µM) is -4.5% (inactive).

For `CCN(CC)C(=O)Cn1c(=O)n(C)c2ccccc21`, the inhibition (at 20 µM) is -1.6% (inactive).

`Cc1onc(-c2ccccc2)c1-c1csc(N/N=C/c2ccccc2)n1`: the inhibition (at 20 µM) was -1.5% (inactive).

For `O=C(/C=C/c1cc([N+](=O)[O-])ccc1OC(F)F)Nc1cccc2ccccc12`, the inhibition (at 20 µM) is 1.3% (inactive).

With `Cc1cccc(NC(=O)NC2CCCc3ccccc32)c1` (centres undefined), the inhibition (at 20 µM) is -2.1% (inactive).

As for `CC(CCC(=O)O)C1CC[C@H]2C3CCC4CC(=O)CCC4(C)[C@H]3CC(=O)C12C` (some centres undefined), where the note is “at 20 µM”, the inhibition was -1.2% (inactive).

Take `CCOC(=O)c1ccc(N=Nc2c(C)c(C#N)c(O)[nH]c2=O)cc1`: for the setting “at 20 µM”, the inhibition was 4.3% (inactive).

On to `COc1ccccc1N=Nc1c(O)[nH]c2ccc(Br)cc12`, for which the inhibition is 74.7% (active) (at 20 µM) and 70.2% under setting [1].

For `Cn1cccc1CC(=O)N/N=C\c1ccccc1`, the inhibition (at 20 µM) was -0.6% (inactive).

Consider `CCc1ccc[n+](-c2[nH]c(=O)sc2/C=N/NC([S-])=Nc2ccccc2)c1`, for which the inhibition (at 20 µM) is 57% (active).

Regarding `COc1ccc(C(=O)Nc2cccc(/C=C(\CCC(=O)O)c3nc4ccccc4s3)c2)cc1`, the inhibition (at 20 µM) was 59.2% (active).

As for `COc1cc(/C=C(\C#N)c2nc3ccccc3[nH]2)cc(Br)c1OCc1ccccc1`, where the note is “at 20 µM”, the inhibition is 6.5% (inactive).

On to `O=C(Nc1cc(S(=O)(=O)N2CCOCC2)ccc1N1CCOCC1)c1cccc(S(=O)(=O)N2CCCCC2)c1`, for which, under “at 20 µM”, the inhibition is 0.7% (inactive).

For `COc1ccc(/C=N\NC(=O)c2ccccc2Br)cc1COc1c(F)c(F)cc(F)c1F`, for the setting “at 20 µM”, the inhibition was 0.6% (inactive).

Take `O=C(Nc1sc2c(c1C(=O)O)CCC2)c1ccccc1`: the inhibition (at 20 µM) was 12.1% (inactive).

For the compound `O=C(O)c1cccc(-c2ccc(/C=N/n3cnnc3)o2)c1`, the inhibition (at 20 µM) is 1.6% (inactive).

For `Cc1ccc(S(=O)(=O)N(CC(=O)Nc2ccccc2C(=O)O)c2ccccc2)cc1`, where the note is “at 20 µM”, the inhibition was 10.7% (inactive).

For `CS(=O)(=O)C1=NSC2=NC(=O)/C(=C\c3ccc(OC(=O)c4ccco4)cc3)C(=N)N21`, the inhibition (at 20 µM) is 47.4% (inactive).

For the compound `O=C(CSc1nnc(C2CCCCC2)o1)Nc1ccccc1Cl`, under “at 20 µM”, the inhibition is 2.8% (inactive).

With `Oc1sc(C=Nc2ccc(F)cc2)c2ccccc12`, the inhibition (at 20 µM) is 55% (inactive) and the inhibition under setting [1] turned out to be 23%.

As for `N#C/C(=C/c1ccc(-c2cc(C(=O)O)cc(C(=O)O)c2)o1)c1nc2ccccc2s1`, the inhibition (at 20 µM) is 92.9% (active).

Regarding `Cc1ccc(NC(=S)NCCN(C2CCCCC2)C2CCCC2)cc1C`, the inhibition (at 20 µM) is 0.4% (inactive).

With `COc1ccc(/C=C(\C#N)C(=O)c2c(C)[nH]c3ccccc23)cc1OC`, under “at 20 µM”, the inhibition is -1.1% (inactive).

On to `CC1=C(C#N)C(=O)N(C2CCS(=O)(=O)C2)C(=O)/C1=C\c1ccco1` (centres undefined), for which the inhibition (at 20 µM) is 83.1% (active).

On to `COc1cccc(/C=N/n2c(C3CCCCC3)n[nH]c2=S)c1`, for which the inhibition (at 20 µM) is 0.5% (inactive).

Regarding `COc1ccccc1C(NC(C)=O)c1cc(Cl)c2cccnc2c1O` (centres undefined), the inhibition (at 20 µM) is -2.4% (inactive).

For `O=C(Nc1ccccc1)c1ccc(NCC2CCCO2)c(S(=O)(=O)N2CCOCC2)c1` (centres undefined), under “at 20 µM”, the inhibition is -0.2% (inactive).

Consider `CCCN1C(=O)/C(=C/c2c(N3CCNC(=O)C3CC(=O)OCC)nc3c(C)cccn3c2=O)SC1=S` (centres undefined), for which the inhibition (at 20 µM) is 146% (inactive).

In the case of `Cc1[nH]n(-c2ncc(-c3ccccc3)s2)c(=O)c1C(c1ccc(Br)cc1)C(C#N)C#N` (centres undefined), the inhibition runs as follows: (at 20 µM) 57.3% (inactive); under setting [1], 40.9%.

Consider `COc1cccc(OC)c1OCCCOc1ccc([N+](=O)[O-])cc1Cl`, for which the inhibition (at 20 µM) was 1.3% (inactive).

For the compound `CCOc1ccc(NC(=O)CN2CCN(C3c4ccccc4-c4ccccc43)CC2)cc1`, under “at 20 µM”, the inhibition was 0.9% (inactive).

Regarding `COc1cccc(/C=c2\sc3nc(-c4cccs4)nn3c2=O)c1OC`, the inhibition (at 20 µM) was 2.8% (inactive).

As for `Cc1cc(NC(=O)OC2CCCCC2)ccc1[N+](=O)[O-]`, under “at 20 µM”, the inhibition is -1.3% (inactive).

Take `CN(C)c1ccc(/C=N/N(CCC#N)C2=NS(=O)(=O)c3ccccc32)cc1`: the inhibition runs as follows: (at 20 µM) 69.3% (active); under setting [1], 64.2%.

Regarding `Cc1ccc(N=Cc2cc(Cc3ccccc3Cl)cc([N+](=O)[O-])c2O)c(O)c1`, the inhibition reads like this: (at 20 µM) 64% (active); under setting [1], 57.3%.

For the compound `COc1ccccc1OCCCCOc1ccccc1C(C)=O`, the inhibition (at 20 µM) was 0.9% (inactive).

Consider `O=C(Nc1nnc(CCc2ccccc2)s1)c1ccc(F)cc1`, for which the inhibition (at 20 µM) was 1.8% (inactive).

Regarding `CN(C)/C=C(/C(=O)c1ccc(Cl)c(Cl)c1)S(C)(=O)=O`, the inhibition (at 20 µM) was 0.6% (inactive).

`CSc1ccc(CNCc2ccc3c(c2)OCO3)cc1`: the inhibition (at 20 µM) is 3.5% (inactive).

In the case of `O=c1[nH]c2c(cc1CNCCN1CCOCC1)c(-c1cccc(F)c1)nn2-c1ccccc1`, the inhibition (at 20 µM) is -1.4% (inactive).

Consider `O=C1/C(=C\c2ccc(Br)o2)Cc2ccccc21`, for which the inhibition (at 20 µM) is 21.7% (inactive).

Regarding `CNC(=O)c1c(C)[nH]c(=S)c(C#N)c1-c1ccco1`, under “at 20 µM”, the inhibition was 4.3% (inactive).

Consider `Cc1ccc(C(=O)N2CCCC(Nc3cccc(F)c3)C2)cc1N1CCNC1=O` (centres undefined), for which the inhibition (at 20 µM) is 0% (inactive).

With `Cc1cc(C)cc(NC(=O)c2cccn2-c2ncc(C(F)(F)F)cc2Cl)c1`, the inhibition (at 20 µM) is 2.6% (inactive).

On to `CC(=O)Oc1ccc2c(c1)O/C(=C\c1ccncc1)C2=O`, for which the inhibition by setting is: (at 20 µM) 106% (active); under setting [1], 53%.

Regarding `COc1ccccc1-c1nnc(SCC(=O)N2CCC(C)CC2)o1`, the inhibition (at 20 µM) is -1.2% (inactive).

Turning to `COc1ccccc1OCCNC(=O)C1CCCCC1`, the inhibition (at 20 µM) was -0.2% (inactive).

Source of the values: PubChem BioAssay AID1986 (Sanford-Burnham Center for Chemical Genomics, 2009).
